An excerpt weighted towards active compounds, which were near 2.5% of everything screened.
TMEM16A act = TMEM16A chloride channel activators or potentiators, primary screen, cell-based, HTS. HEK293 TMEM16A/YFP-H148Q/I152L, iodide quench fluorescence; hits give low values. AID 623877, 2012. B-score at 10 µM. 340,000 tested, 0.3% active;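 active means fluorescence-ratio B-score plate-corrected deviation score at least 3 library SD below zero, with starting fluorescence score within 5 deviations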;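 further: channel opened by trigger with iodide after compound preincubation; score built on the fluorescence ratio of max minus min over baseline; more negative score means more quench and so TMEM16A activation or potentiation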
TMEM16A inh = TMEM16A chloride channel inhibitors, primary screen, cell-based, HTS. Anoctamin-1 (Mus musculus), Q8BHY3. HEK293 TMEM16A/YFP iodide influx fluorescence, ionomycin. normalized B-score (activity score, 25-100; higher = stronger inhibition) at 10 µM. 310,000 tested, 1.2% active. AID 588511, 2011;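 active means ratio plate-corrected score three or more library SD toward inhibition, starting fluorescence score within five deviations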;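 further: score derived from kinetic fluorescence span divided by baseline fluorescence per well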
CHT allo act = CHT positive allosteric modulators, primary screen, cell-based, membrane potential dye, choline EC20 | High affinity choline transporter 1 (Homo sapiens), Q9GZV3 | CHT-expressing cells; hits give high values; LV-AA mutant CHT in HEK293 cells | B-score at 10 µM | 310,000 tested, 0.49% active;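 active means initial fluorescence not abnormally high and integrated response B-score, plate-corrected, over 3 SD above library mean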
PKA-R2B act = activators of PKA-R2B holoenzyme, primary screen, biochemical, fluorescence polarization, Cy5-IP20, human. PKA-R2B holoenzyme dissociation; R2B truncated from residue 108, S112A mutant; 0% DMSO only, 100% 113 µM cGMP. cAMP-dependent protein kinase catalytic subunit beta (Homo sapiens) + cAMP-dependent …. activation, % at 11.4 µM. 340,000 tested, 0.079% active;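 active means activation above a cutoff set at the mean over all compounds plus 3 SD, cut at about 18% in these data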;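 further: higher means more holoenzyme dissociation and a rise in polarization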
Target sequence (P31323 whole entry, looked up, other chains not shown, the tested form may be a part): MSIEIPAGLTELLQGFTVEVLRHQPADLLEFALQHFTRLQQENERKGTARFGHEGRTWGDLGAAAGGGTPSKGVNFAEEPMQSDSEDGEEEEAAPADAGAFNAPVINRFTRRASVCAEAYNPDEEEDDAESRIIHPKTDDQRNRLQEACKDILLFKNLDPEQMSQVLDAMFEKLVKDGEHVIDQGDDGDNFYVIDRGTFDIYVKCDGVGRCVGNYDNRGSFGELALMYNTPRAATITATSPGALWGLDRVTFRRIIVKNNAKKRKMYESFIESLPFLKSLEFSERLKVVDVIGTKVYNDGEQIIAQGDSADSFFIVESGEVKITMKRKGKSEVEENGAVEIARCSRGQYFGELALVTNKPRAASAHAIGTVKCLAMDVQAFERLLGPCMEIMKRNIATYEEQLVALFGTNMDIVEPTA
PKA-R1A activ = activators of PKA-R1A holoenzyme, primary screen, biochemical, fluorescence polarization, Cy5-IP20, bovine R1A, mouse PKAc; cAMP-dependent protein kinase type I-alpha regulatory subunit (Bos taurus) + …; PKA-R1A dissociation; scaled: DMSO 0%, 113 µM cGMP 100%; activation, % at 11.4 µM; 340,000 tested, 0.083% active;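 active means percent activation above the mean of all tested compounds plus 3 SD, cut at about 19% in these data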;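 further: higher means more PKAc released from R1A so a rise in polarization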
CHT inh = inhibitors of human choline transporter CHT | High affinity choline transporter 1 (Homo sapiens), Q9GZV3 | CHT-expressing cells, membrane potential dye, choline response; hits give low values | B-score at 10 µM | 310,000 tested, 0.86% active | AID 488975, 2010;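 active means B-score over 3 SD under the library average, and starting fluorescence ratio not unusually high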;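 further: choline stimulus applied at its EC90 after an EC20 pre-addition; B-score computed on integrated fluorescence ratio after choline addition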
Numbers without * were called inactive.

For CCCC(c1nnnn1Cc1cccs1)N1CCN(C2CCCC2)CC1 (centres undefined) the results were TMEM16A act inactive, TMEM16A inh inactive, CHT allo act 6.3*, PKA-R2B act 3, PKA-R1A activ 3 and CHT inh inactive.
Screening COc1ccc(CNC(=O)C(c2ccco2)N(C(=O)CNS(=O)(=O)c2ccccc2)c2ccccc2C)cc1 (centres undefined) returned TMEM16A act inactive, TMEM16A inh 25*, CHT allo act inactive, PKA-R2B act -3, PKA-R1A activ -9 and CHT inh inactive.
For COC(=O)C1(CC2CC(c3ccccc3)=NO2)CCN(C(=O)OC(C)(C)C)CC1 (centres undefined) the results were TMEM16A act inactive, TMEM16A inh 25*, CHT allo act inactive, PKA-R2B act 0, PKA-R1A activ 1 and CHT inh inactive.
`O=C(c1ccccc1F)N1CCCC(C(=O)N2CCc3ccccc3C2)C1` (centres undefined) gave TMEM16A act inactive, TMEM16A inh inactive, CHT allo act inactive, PKA-R2B act 0, PKA-R1A activ -2 and CHT inh inactive.
Cc1nc2sccn2c1-c1csc(NCc2ccccc2)n1 was read as TMEM16A act inactive, TMEM16A inh 25*, CHT allo act inactive, PKA-R2B act -2, PKA-R1A activ -8 and CHT inh inactive.
Screening COc1ccc(F)cc1CSc1nnnn1-c1ccc(O)cc1 returned TMEM16A act inactive, TMEM16A inh 25*, CHT allo act inactive, PKA-R2B act 2, PKA-R1A activ 0 and CHT inh inactive.
C=CCN1C=C/C(=C\C=C(C#N)C#N)c2ccccc21 was read as TMEM16A act inactive, TMEM16A inh inactive, CHT allo act inactive, PKA-R2B act 4, PKA-R1A activ 9 and CHT inh inactive.
CCC(C)NC(=O)c1ccc(C)c(NC(=O)C2=C(C)OCCS2)c1 (centres undefined) was read as TMEM16A act inactive, TMEM16A inh inactive, CHT allo act inactive, PKA-R2B act -4, PKA-R1A activ -1 and CHT inh inactive.
For Cc1ccc(S(=O)(=O)/N=C2/NC(=O)/C(=C/c3ccccc3)S2)cc1 the results were TMEM16A act inactive, TMEM16A inh 100*, CHT allo act inactive, PKA-R2B act -5, PKA-R1A activ 3 and CHT inh inactive.
For COC(=O)c1ccc(CN(C(=O)N2CCN(C)CC2)S(=O)(=O)c2ccc(C)cc2)cc1 the results were TMEM16A act inactive, TMEM16A inh inactive, CHT allo act inactive, PKA-R2B act -2, PKA-R1A activ -2 and CHT inh inactive.
Screening C/C(CS(=O)(=O)c1ccc(Cl)c(Cl)c1)=N/NC(N)=S returned TMEM16A act -8.5*, TMEM16A inh inactive, CHT allo act inactive, PKA-R2B act -12, PKA-R1A activ -2 and CHT inh inactive.
Screening CN(C(=O)CSc1nnc(-c2ccco2)n1Cc1ccccc1)C1CCS(=O)(=O)C1 (centres undefined) returned TMEM16A act inactive, PKA-R2B act 4 and PKA-R1A activ -14.
For Cc1cc(C)nc(NS(=O)(=O)c2ccc(N3C(=O)c4ccccc4C3=O)cc2)n1 the results were TMEM16A act inactive, TMEM16A inh inactive, CHT allo act inactive, PKA-R2B act -9, PKA-R1A activ -14 and CHT inh inactive.
Screening CCc1nn(C(C)C(=O)NC2CCCCCC2)c(=O)c2cc3occc3n12 (centres undefined) returned TMEM16A act inactive, TMEM16A inh inactive, CHT allo act inactive, PKA-R2B act 1, PKA-R1A activ -5 and CHT inh inactive.
`O=c1c(/C=N/OCc2ccc(Cl)cc2Cl)c[nH]n1-c1cccc(Cl)n1` gave TMEM16A act inactive, TMEM16A inh 25*, CHT allo act inactive, PKA-R2B act -9, PKA-R1A activ 12 and CHT inh inactive.
